# From the OligoGym collection
# Biological target: DHCR7
# Test: pooled miR-30 sensor sort-seq; sequence = guide strand
# Details: shRNA
# Note: reference of the scale not given here.
row,Sequence,sensor-assay potency score (higher = more potent)
1,TTGCAGTCTCTGGCGCTGGTGG,-0.837
2,TGAATTTGCAGTCTCTGGCGCT,0.0615
3,TTAAACTCGATGCCCATCATGT,-0.575
4,TAGATGATGTAGAAGTAGGGCA,0.47
5,TATAGGTGGAGTCTTGGCCCAG,-1.1
6,TTGAAGAACAGCTTGAAGTCAA,0.748
7,TTGAAGTCAAACCACTTCCCGA,-0.639
8,TAGTTGTAAAAGAAATTGCCTG,-0.825
9,TAGGAAGATGACGCTCGCCAGT,-1.46
10,TTGGCTTTGGGAATGTTGGGTT,0.501

# Biological target: DHPS
# Test: as above
# Details: shRNA
row,Sequence,sensor-assay potency score (higher = more potent)
1,TCGGGCGGCAACGTCGAGCTGT,-0.875
2,TTCCAGCTTCTTCTCGATCATG,-1.22
3,TACGTCCACCATGTTGTGCTGC,-0.635
4,TAGCTGACCAAAAAGTAGGGGA,0.0141
5,TAAACAGCGTAGTCGGCCCCGT,-0.782
6,TTCTGCTCCATCACCATCTGGT,0.0359
7,TGAGGTTGGATGTATATCCCAG,-0.155
8,TATCCCAGGAAAATGGTGCAGC,-0.649
9,TCTTCATCCTGTGACAGTGGTT,-0.839
10,TATTGATCCCGTTCTCCCGGAG,-0.362
11,AAAGGTTTCAGCCACAAGCAGG,-1.41
12,TTGTGCTGCACAAGGTAGCGAA,-0.894
13,TTGATGTAAACAGCGTAGTCGG,-0.879
14,TTGACTTGCTGTACAGCGCGCC,0.283
15,TTTCCGATCCTATTGATCCCGT,-0.549
16,TTCTTCTCGATCATGGCATTGA,-0.43
17,TAGGAATGGAAGAAGATCATGT,0.621
18,TGATGTAAACAGCGTAGTCGGC,-0.353
19,TCGAGCTGTGCTTTAGCACGGC,-0.48
20,TTGGTTGCTTGGAAGCCGGTGG,-0.209
